CCHFV vOTU inh – CCHFV vOTU protease inhibition | Pep-AMC fluorescence | inhibition, % at 11.5 µM | 370,000 tested, 0.55% active; note: 0% = vehicle wells with enzyme and 100% = no enzyme wells
RecA intein inh – blocks M. tuberculosis RecA intein splicing | cell-free RecA intein splicing, fluorescence | 290,000 tested, 0.75% active | P9WHJ3 | inhibition, % (no concentration beside the values); in the data active = inhibition above about 30%;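 note: 0% = vehicle wells and 100% = reference inhibitor control wells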
Mtb FBA inh – inhibitors of M. tuberculosis fructose-bisphosphate aldolase; P9WQA3; purified M. tuberculosis FBA, fluorescence read-out; inhibition, % at 1 µM; 360,000 tested, 2.3% active; AID 588726; in the data active = inhibition above about 27%;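 note: 0% = vehicle and 100% = reference inhibitor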
Target sequence (P9WQA3 whole entry, looked up): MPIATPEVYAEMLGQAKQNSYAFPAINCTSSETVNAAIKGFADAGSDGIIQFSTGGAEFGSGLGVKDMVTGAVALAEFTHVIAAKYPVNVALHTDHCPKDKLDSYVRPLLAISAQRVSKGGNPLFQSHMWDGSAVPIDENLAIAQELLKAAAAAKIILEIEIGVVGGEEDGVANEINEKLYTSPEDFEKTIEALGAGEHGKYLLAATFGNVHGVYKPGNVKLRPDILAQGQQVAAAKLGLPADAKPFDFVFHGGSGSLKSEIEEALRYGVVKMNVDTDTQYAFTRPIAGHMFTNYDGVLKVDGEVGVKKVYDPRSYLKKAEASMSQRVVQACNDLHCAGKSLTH
SARS 3CLpro inh – SARS-CoV 3CLpro protease inhibition; 290,000 tested, 0.14% active; AID 1706; inhibition, % at 6 µM; recombinant SARS-CoV 3CLpro, quenched FRET peptide cleavage; P0C6X7; in the data active = inhibition above about 12%
GDH-TPI inh – GDH-TPI coupled enzyme inhibition counter-screen; 360,000 tested, 1.2% active; GDH-TPI coupled enzyme counterscreen, NADH absorbance; inhibition, % at 4.8 µM;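 note: 0% = DMSO wells and 100% = wells lacking the enzyme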
DUSP3 inh – DUSP3 (human) phosphatase inhibition. inhibition, % at 13.3 µM. 290,000 tested, 0.52% active. AID 1654. P51452. recombinant VHR phosphatase, pNPP absorbance; in the data active = inhibition above about 50%
Target sequence (P51452 whole entry, looked up): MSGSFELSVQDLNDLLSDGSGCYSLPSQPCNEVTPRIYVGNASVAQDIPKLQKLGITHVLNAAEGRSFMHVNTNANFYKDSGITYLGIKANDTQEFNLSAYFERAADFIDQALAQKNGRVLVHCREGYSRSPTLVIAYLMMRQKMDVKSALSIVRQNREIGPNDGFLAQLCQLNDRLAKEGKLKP
The depositor's hits bear a star; i = inactive; nt = no result shown; + = active, no number. In the library only some 4.7% were active in any assay of this set; here they are far more common. Cut-off read from the data, not from the text of the source, unless noted: active = inhibition above about 30%; inactive = the rest.

SMILES	CCHFV vOTU inh	RecA intein inh	Mtb FBA inh	SARS 3CLpro inh	GDH-TPI inh	DUSP3 inh
COc1cc(C(=O)Nc2cc(-c3cn4cccnc4n3)ccc2C)cc(OC)c1OC	-302	-2	+	-1	12	19
C/C(=N\NC(=O)c1cc(C)oc1C)c1ccc(C)c([N+](=O)[O-])c1	5	nt	-2	nt	7	nt
Cc1cccn2c(=O)c3cc(C(=O)NCCN4CCOCC4)c(=N)n(CCCN4CCOCC4)c3nc12	-105	i	114*	-6	7	55*
Cc1ccccc1Nc1n[nH]c(=S)s1	-9	nt	2	nt	2	nt
O=C(O)c1ccc(-n2cccn2)nc1	2	0	1	-3	0	-2
CN(C)/C=N/c1ncc(C(=O)c2ccc3ccccc3c2)s1	14	-2	4	-3	21	33
COCCn1c(SCC(=O)Nc2cc(C)nn2-c2ccccc2)nnc1-c1ccncc1	23	0	-1	-1	3	12
COC(=O)c1cc(CC(=O)c2ccc(O)cc2O)c(C)o1	-3	-2	1	1	36*	21
Cc1ccc2cc3cc(C(=O)NCc4ccc5c(c4)OCO5)oc3nc2c1	8	0	-7	-4	26	7
Nc1nc(N)nc(-c2ccccc2)n1	-3	-1	6	-2	7	8
Cn1cccc1/C=C1\SC(=S)N(NC(=O)c2ccccc2O)C1=O	12	-2	-39	-2	33*	-18
CSc1ncccc1C(=O)OCC(=O)N1CC2(C)CC1CC(C)(C)C2 (stereo unspecified)	-8	nt	-1	nt	1	nt
C(=NN=Cc1c[nH]c2ccccc12)c1c[nH]c2ccccc12	13	nt	-3	nt	41*	nt
CCN(CC)c1ccc(C(=O)N/N=C(\C)c2cccnc2)cc1	9	-5	0	1	21	26
CCCCOCCCNC(=O)C[C@H]1C[C@@]2(C(=O)OC)C(=C[C@H](C(C)C)O[C@@H]2C2CC2)N(Cc2ccco2)C1=O	10	nt	nt	nt	nt	nt
COc1ccc(-c2cc(C(=O)Nc3ccc(F)cc3F)no2)cc1	1	1	-3	-5	1	55*
COc1ccccc1CNC(=O)COc1cc2c(c3oc(=O)cc(C)c13)CCC(C)(C)O2	-88	8	189*	0	6	25
COCCn1c(-c2ccccc2)nc(=S)c2c1CC(C)(C)OC2	13	-4	-3	-8	37*	-13
CC(C)N(Cc1cnn(C)c1)C(=O)c1ccc(OC2CCN(Cc3ccccn3)CC2)cc1	-5	-1	0	3	-6	57*
Cc1cc(=O)oc2c3c(cc(OCC(=O)NC(C)C)c12)OC(C)(C)CC3	-184	0	+	-3	15	10
CC(=O)Nc1c(Cl)cnn(-c2ccccc2)c1=O	21	1	1	nt	43*	nt
NC(=O)C1CCN(C(=O)COc2ccc3c(c2)oc(=O)c2ccccc23)CC1	-101	0	112*	-1	8	24
Cc1cc2nc(-c3ccccc3O)[nH]c2cc1C	-50	nt	157*	nt	15	nt
Cc1ccc(N/C=C/C(=O)c2ccc(C)cc2)cc1	4	3	3	0	6	21
CCOC(=O)[C@]12CCCC=C1N(Cc1ccccc1)C(=O)[C@H](CC(=O)NCCc1ccccc1OC)C2	4	nt	nt	nt	nt	nt
SMILES	CCHFV vOTU inh	RecA intein inh	Mtb FBA inh	SARS 3CLpro inh	GDH-TPI inh	DUSP3 inh
CC(=O)C1=C(C)N(Cc2ccc(Br)cc2)C(=S)NC1c1cccc(F)c1 (stereo unspecified)	3	nt	nt	nt	nt	nt
COc1cc(OC)cc(C(=O)NNC(=O)C2CCC2)c1	7	nt	-1	nt	1	nt
Clc1ccc(OCCCn2ccnc2)c(Br)c1	-5	1	-1	-3	0	2
COc1ccc(NC(=O)/C(=C/c2cccs2)NC(=O)c2ccco2)cc1	10	-1	3	-4	45*	5
CC(=O)O[C@H]1C=C[C@@H](C#Cc2ccc(C(C)(C)C)cc2)O[C@@H]1COC(=O)Nc1ccccc1	5	nt	nt	nt	nt	nt
CNc1cncc(-c2ccc(OCCCN(C)C)nc2)n1	-318	nt	+	nt	14	nt
O=C(Nc1nnc(-c2ccccc2F)s1)C1CCCO1 (stereo unspecified)	-7	1	2	1	-1	32
COC(=O)C1=C(C)N(Cc2ccccc2C(F)(F)F)C(=NCc2ccccc2C(F)(F)F)NC1c1cccc(C(F)(F)F)c1 (stereo unspecified)	16	nt	nt	nt	nt	nt
CCOC(=O)C1=CCN(S(=O)(=O)c2ccc(Br)cc2)C1c1cccc(F)c1 (stereo unspecified)	5	nt	nt	nt	nt	nt
CCOC(=O)c1[nH]c2ccc(OC)cc2c1NC(=O)C(C)N1CCSCC1 (stereo unspecified)	-23	2	nt	1	nt	-5
O=c1[nH]c(=S)n(C2CCCCC2)c(O)c1C=NCCN1CCOCC1	-2	-1	-7	3	45*	3
COc1ccc(Br)cc1S(=O)(=O)NCCN1CCOCC1	-4	0	2	7	4	57*
CC12CCC(C(=O)Nc3cccc(Cl)c3Cl)([C@H](Br)C1=O)C2(C)C (stereo partly specified)	-1	0	113*	3	0	-3
Cc1ccc2nc3c(cc(C(=O)NC4CCCC4)c(=N)n3CCCn3ccnc3)c(=O)n2c1	nt	-245	nt	4	nt	26
Nc1ccc2nc(-c3cc(Cl)c(N)c(Cl)c3)[nH]c2c1	-22	-7	25	-1	35*	-14
CN1CCc2cc3c(c4c2[C@H]1[C@H](O)c1ccccc1-4)OCO3	37*	-10	1	-5	0	11
CCOc1ccc(/C=C/c2nc(C#N)c(NCCCN(C)C)o2)cc1	-43	-4	16	1	36*	-4
Nc1[nH]c(=O)ncc1-c1ccc([N+](=O)[O-])cc1	3	nt	nt	nt	nt	nt
COc1cc2ccccc2cc1C(=O)N/N=C/c1cccs1	19	nt	4	nt	35*	nt
O=C(CSc1nc(-c2ccco2)cc(C(F)(F)F)n1)NCC1CCCO1 (stereo unspecified)	6	0	0	-7	31*	9
CSc1ccc(/C=N/NC(=O)c2cc(O)cc(O)c2)cc1	19	-1	2	5	49*	-13
COc1cc(CNC(=O)Nc2cccn3nc(COCCO)nc23)cc(OC)c1OC	-4	nt	0	nt	0	nt
CC(=O)OC12CCCN(C1)/C(=C/c1cccc(Cl)c1)C2 (stereo unspecified)	-1	nt	nt	nt	nt	nt
CCOC(=O)C(C(=O)OCC)C1N=C(N)N=C2Oc3ccccc3N21 (stereo unspecified)	3	12	5	0	49*	16

Screening data: PubChem BioAssay, several laboratories
